From PubChem BioAssay
Where “and” joins values, the source holds several entries; their conditions need not be identical. Equal values may be shown once. Results filed as inconclusive are left out. Calls of active or inactive are those of the source. Unless noted, no stated cut-off is given here; in the data, active means inhibition above about 80%; inactive means the rest.

How the values were obtained:
[1] = viability loss in pontine glioma line – cell-based, SU-DIPG-XIII, MIPE4.0, CellTiter-Glo, qHTS, dose response (AID 1347061; cut-off not given, nearly all actives have AC50 up to about 37 µM;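 further: cells exposed to compound for 48 hours before readout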); details: CellTiter-Glo ATP luminescence
[2] = viability loss in pontine glioma line – cell-based, SU-DIPG-IV, MIPE4.0, CellTiter-Glo, qHTS, dose response (AID 1347063; cut-off not given, nearly all actives have AC50 up to about 30 µM;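 further: compound exposure lasted 48 hours before the viability readout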); details: CellTiter-Glo ATP luminescence
[3] = growth inhibition of DIPG cells – cell-based, MIPE4.0 library, CellTiter-Glo luminescence, qHTS (AID 1347066; cut-off not given, nearly all actives have AC50 up to about 30 µM;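 further: cells exposed to compound for 48 hours before readout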); details: SU-DIPG-VI viability, CellTiter-Glo ATP luminescence
[4] = viability loss with induced miR-34 in A549 – imaging, A549 dox-inducible miR-34, nuclei and caspase counts, primary screen (AID 1347080;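 active means compounds whose cell count with miR-34 switched on is under 0.7 times the count with it off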); details: A549 miR-34 inducible, Hoechst nuclei count, 48 h
[5] = compounds altering HSF1 focus formation in cells – imaging, Selleck Cancer Library (AID 1347162; in the data active means plate-normalised HSF1 focus index below about 0.46); details: human cells, HSF1 nuclear foci imaging, at 10 µM; SSMD: measured here: HSF1 foci SSMD mean; cell count: measured here: cell number; plate-normalised HSF1 focus index: stronger effect = lower value
[6] = MELAS cybrid and Rieske KO viability enhancers – cell-based, MELAS cybrids, Rieske KO mouse fibroblasts, CellTiter-Glo, primary screen (AID 1508586;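 active means mean z-score across replicates of 1.96 or higher in either the MELAS or the Rieske mutant cell line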;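 further: z relative to plate mean and SD of compound and empty wells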); details: low glucose
[7] = growth inhibition, single agent or in combination, cell-based, chromothripsis tumors, cisplatin or BGB combos (AID 1671449); details: LFS_MB_P medulloblastoma cells;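 further: cells exposed for 96 hours; 0% = vehicle DMSO and 100% = killing by high DMSO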
[8] = growth inhibition, single agent and combos, cell-based, chromothripsis tumors, cisplatin or BGB combos (AID 1671450); details: HDN33 neuroblastoma cells, stronger effect = higher value;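 further: cells exposed to compound for four days; 0% = vehicle DMSO and 100% = cell killing by high DMSO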
[9] = growth inhibition, single agents and combos, ICB984, cell-based, cisplatin or BGB combos, synergistic combos for chromothripsis tumors (AID 1671451; call rule not given here;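 further: cells exposed for 96 hours before readout; 0% = vehicle DMSO and 100% = killing by high DMSO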); details: ICB984 medulloblastoma cells, drug combinations, stronger effect = higher value
[10] = growth inhibition, single agents and combos, HTB85, cell-based, BGB or cisplatin IC20 combos, synergistic combos for chromothripsis tumors (AID 1671453); details: HTB85 osteosarcoma cells, drug combinations, stronger effect = higher value;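 further: cells exposed for 96 hours before readout; 0% = vehicle DMSO and 100% = high DMSO killing control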
[11] = growth inhibition, MDA-MB-436, cell-based, BGB or cisplatin combos, synergistic combos for chromothripsis tumors (AID 1671458; call rule not given here;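 further: cells exposed for 96 hours; 0% = vehicle DMSO and 100% = killing by high DMSO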); details: MDA-MB-436 breast carcinoma growth inhibition, drug combinations, stronger effect = higher value
[12] = BT084 cell growth, single and combined drugs, ICGC_MB145, cisplatin and BGB IC40 combos (AID 1671461); details: BT084 medulloblastoma cells, drug combinations, stronger effect = higher value;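 further: cells exposed to drugs for 96 hours; 0% = vehicle DMSO and 100% = high DMSO full killing control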
[13] = RCMB18 cell growth, single agent and combined, cisplatin and BGB IC40 combos (AID 1671462); details: RCMB18 medulloblastoma cells, stronger effect = higher value;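 further: cells exposed to compound for four days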
[14] = CRL1545 cell growth, single agent and combined, cisplatin and BGB IC20 combos (AID 1671464); details: CRL1545 osteosarcoma cells, stronger effect = higher value;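 further: cells exposed to compound for 96 hours before readout; 0% = vehicle DMSO and 100% = high DMSO killing control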
[15] = viability loss in pontine glioma line – cell-based, JHH-DIPG-1, MIPE4.0, CellTiter-Glo, qHTS, dose response (AID 1347062; cut-off not given, nearly all actives have AC50 up to about 27 µM); details: JHH-DIPG-1 viability, CellTiter-Glo ATP luminescence
[16] = stronger effect = lower value, cell number ratio, induced over uninduced
[17] = measured here: relative caspase fold change +Dox/-Dox
[18] = measured here: total cells with miR-34 induction, stronger effect = lower value
[19] = measured here: total cells without miR-34 induction
[20] = MELAS cybrid survival, CellTiter-Glo 48 h, stronger effect = higher value
[21] = Rieske KO mouse fibroblast survival, CellTiter-Glo 72 h
[22] = measured here: with BGB IC20 combination, at 0.5 µM
[23] = measured here: with cisplatin IC20 combination, at 0.5 µM

**Q.** Which outcome [1] does the source give for CNCc1ccc(-c2[nH]c3cc(F)cc4c3c2CCNC4=O)cc1 here?
**A.** inactive

**Q.** What about the outcome [2] of the same compound?
**A.** inactive

**Q.** And the outcome [3]?
**A.** inactive

**Q.** What about the fold change [4, 16] of the same compound?
**A.** 0.956 (inactive)

**Q.** What about the fold change [4, 17] of the same compound?
**A.** 1.62

**Q.** And the cell count [4, 18]?
**A.** 6530

**Q.** What about the cell count [4, 19] of the same compound?
**A.** 6840

**Q.** And the SSMD [5]?
**A.** 2.12

**Q.** And the cell count [5]?
**A.** 7610

**Q.** What about the plate-normalised HSF1 focus index [5] of the same compound?
**A.** 1.13 (inactive)

**Q.** What about the z-score [6, 20] of the same compound?
**A.** -0.49 (inactive)

**Q.** What about the z-score [6, 21] of the same compound?
**A.** -0.266

**Q.** What about the inhibition ([7]; at 0.5 µM, stronger effect = higher value) of the same compound?
**A.** 11.2% (inactive) and -4.36% (inactive)

**Q.** What about the inhibition ([7]; measured here: combination with BGB IC20, at 0.005 µM) of the same compound?
**A.** -33.6% and -11.5%

**Q.** What about the inhibition ([7]; measured here: combination with BGB IC40, at 0.005 µM) of the same compound?
**A.** -21.8% and 22.8%

**Q.** And the inhibition ([7]; measured here: combination with BGB IC40, at 0.05 µM)?
**A.** -33.3% and -12.4%

**Q.** What about the inhibition ([7]; measured here: combination with cisplatin, at 0.5 µM, stronger effect = higher value) of the same compound?
**A.** -17.5% and -5.55%

**Q.** What about the inhibition ([7]; measured here: combination with cisplatin, at 5 µM, stronger effect = higher value) of the same compound?
**A.** -45.3% and -35.9%

**Q.** And the inhibition ([8]; BGB combo, at 5 µM)?
**A.** -25.2% and 11.9%

**Q.** What about the inhibition ([8]; at 0.5 µM) of the same compound?
**A.** -14.8% (inactive) and 14.3% (inactive)

**Q.** What about the inhibition ([8]; cisplatin combo, at 5 µM) of the same compound?
**A.** -4.69% and 14.3%

**Q.** What about the inhibition [8, 22] of the same compound?
**A.** -21.7% and 13.3%

**Q.** What about the inhibition [8, 23] of the same compound?
**A.** -14.7% and 11.6%

**Q.** What about the inhibition ([8]; single agent, at 5 µM) of the same compound?
**A.** 9.94% and 30.8%

**Q.** What about the inhibition ([9]; BGB IC20 combo, at 0.005 µM) of the same compound?
**A.** -15.3% and 7.74%

**Q.** What about the inhibition ([9]; BGB IC40 combo, at 0.005 µM) of the same compound?
**A.** -14.9% and -10.3%

**Q.** What about the inhibition ([9]; BGB IC40 combo, at 0.05 µM) of the same compound?
**A.** -15.6% and -2.1%

**Q.** And the inhibition ([9]; at 0.5 µM)?
**A.** -18% (inactive) and -11.9% (inactive)

**Q.** What about the inhibition ([9]; cisplatin combo, at 0.05 µM) of the same compound?
**A.** -19.7% and -5.77%

**Q.** What about the inhibition ([9]; cisplatin combo, at 0.5 µM) of the same compound?
**A.** -11.2% and -6.08%

**Q.** And the inhibition ([9]; cisplatin combo, at 5 µM)?
**A.** -48.3% and -31.5%

**Q.** And the inhibition ([9]; measured here: 5 uM single agent, at 5 µM)?
**A.** 4.24% and 12.5%

**Q.** And the inhibition ([10]; at 0.5 µM)?
**A.** -0.57% (inactive) and 3.23% (inactive)

**Q.** And the inhibition ([10]; measured here: with BGB IC20, at 0.5 µM)?
**A.** -24.5% and -14.6%

**Q.** And the inhibition ([10]; measured here: with BGB IC20, at 5 µM)?
**A.** -20.2% and -0.361%

**Q.** And the inhibition ([10]; measured here: with cisplatin IC20, at 0.5 µM)?
**A.** 6.68% and 16.2%

**Q.** And the inhibition ([10]; measured here: with cisplatin IC20, at 5 µM)?
**A.** -9.57% and 9.16%

**Q.** What about the inhibition ([10]; single agent, at 5 µM) of the same compound?
**A.** -2.29% and 13.1%

**Q.** And the inhibition ([11]; at 0.5 µM)?
**A.** 2.86% (inactive) and 14.9% (inactive)

**Q.** And the inhibition ([11]; measured here: BGB combination, at 0.5 µM)?
**A.** -19.1% and 0.063%

**Q.** And the inhibition ([11]; measured here: BGB combination, at 5 µM)?
**A.** -12.9% and -16%

**Q.** What about the inhibition ([11]; measured here: cisplatin combination, at 0.5 µM) of the same compound?
**A.** 9.87% and 19.6%

**Q.** And the inhibition ([11]; measured here: cisplatin combination, at 5 µM)?
**A.** 31.2% and 24.2%

**Q.** And the inhibition ([12]; at 0.5 µM)?
**A.** -22% (inactive) and 7.71% (inactive)

**Q.** What about the inhibition ([12]; cisplatin combination, at 0.5 µM) of the same compound?
**A.** -60.7% and -23.3%

**Q.** What about the inhibition ([12]; cisplatin combination, at 5 µM) of the same compound?
**A.** -41.6% and -18%

**Q.** What about the inhibition ([12]; measured here: BGB IC40 combination 0.05 uM, at 0.05 µM) of the same compound?
**A.** 24.6% and 0.2%

**Q.** What about the inhibition ([12]; single agent, at 5 µM) of the same compound?
**A.** -4.29% and -11.5%

**Q.** What about the inhibition ([13]; at 0.5 µM) of the same compound?
**A.** -28.5% (inactive) and -5.9% (inactive)

**Q.** What about the inhibition ([13]; cisplatin combo, at 5 µM) of the same compound?
**A.** -30.1% and -29%

**Q.** And the inhibition ([13]; measured here: BGB IC40 combination, at 0.05 µM)?
**A.** -11.1% and 4.25%

**Q.** What about the inhibition ([13]; measured here: combination with cisplatin, at 0.5 µM) of the same compound?
**A.** -71.1% and 1.49%

**Q.** What about the inhibition ([13]; single agent, at 5 µM) of the same compound?
**A.** -19.5% and -1.31%

**Q.** What about the inhibition ([14]; at 0.5 µM) of the same compound?
**A.** 3.62% (inactive) and -10.7% (inactive)

**Q.** What about the inhibition [14, 22] of the same compound?
**A.** -15.5% and 1.35%

**Q.** And the inhibition [14, 23]?
**A.** 11.8% and -18.6%

**Q.** And the inhibition ([14]; single agent, at 0.05 µM)?
**A.** 15.8% and 33%

**Q.** What about the inhibition ([14]; single agent, at 5 µM) of the same compound?
**A.** 1.41% and -6.63%

**Q.** Which outcome [1] does the source give for O=C1C(CCC(O)c2ccc(F)cc2)C(c2ccc(O)cc2)N1c1ccc(F)cc1 (configuration not stated) here?
**A.** inactive

**Q.** What about the outcome [15] of the same compound?
**A.** inactive

**Q.** And the outcome [3]?
**A.** inactive

**Q.** What about the fold change [4, 16] of the same compound?
**A.** 0.893 (inactive) and 0.906 (inactive)

**Q.** What about the fold change [4, 17] of the same compound?
**A.** 1.57 and 0.763

**Q.** What about the cell count [4, 18] of the same compound?
**A.** 7660 and 7830

**Q.** What about the cell count [4, 19] of the same compound?
**A.** 8580 and 8640

**Q.** What about the z-score [6, 20] of the same compound?
**A.** -0.505 (inactive)

**Q.** What about the z-score [6, 21] of the same compound?
**A.** -0.0457
